Screens: PubChem BioAssay, Broad Institute
Hits are enriched below; roughly 1.4% of the tested compounds scored in any of these assays.
PglD DTNB = blocks C. jejuni PglD acetyltransferase activity. purified PglD enzyme, DTNB colorimetric CoA detection. inhibition, % at 12.5 µM. actives 0.098% (n = 360,000); in the data active means inhibition above about 16%, passing the limit was not always enough; inconclusive means no clear call, values can overlap the other calls
F508del corr = correctors of CFTR F508del function in bronchial epithelial cells; CFBE cells, YFP halide quenching; stimulated with forskolin plus potentiator P3; % fluorescence drop versus neutral controls; activity (quench increase), % at 7.58 µM; actives 0.36% (n = 350,000); AID 720511;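 active means mean added fluorescence quench of at least 8% versus neutral control, with both replicates also reaching 8%; inconclusive means only one of the mean or replicate conditions met; inactive means mean below 8% and not both replicates reaching 8%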;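 further: cells transiently co-express mutant CFTR-F508del with the halide-sensitive YFP; corrector assay measuring rescue of mutant channel to the surface after 24 h compound exposure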
Statin myotox sup = protects C2C12 myotubes from simvastatin toxicity; ATP luminescence, 48 h; scaled: DMSO 0, geranylgeraniol control 100; rescue of ATP level, % at 7.49 µM; actives 0.78% (n = 330,000); AID 602340;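 active means mean ATP rescue above about 67%, or every replicate alone reaching that limit, limit read from the data, passing the limit was not always enough; inconclusive means no clear call, values can overlap the other calls; inactive means mean under the limit and some replicate under it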;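 further: myotubes were challenged with 10 µM simvastatin during compound exposure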
ARNT TACC3 PPI = disrupts binding between human ARNT and TACC3; inhibition, % at 9.99 µM; Q9Y6A5; AlphaScreen His-ARNT PAS-B/GST-TACC3 binding, luminescence; TACC3 fragment carries E629A point mutation; actives 0.66% (n = 390,000);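 active means mean inhibition of replicates at least 50% and at least half of replicates each reaching 50%; inconclusive means half or more replicates reach 50% but mean below 50%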
PglD inh SP = PglD (C. jejuni) inhibition confirmation | shares compounds with PglD DTNB | inhibition, % at 20 µM | AID 743156 | Purified C. jejuni PglD, DTNB absorbance 412 nm | 320 tested, under 10 active;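 active means mean inhibition across replicates of at least 20% with every single replicate also at 20% or more; inconclusive means mean inhibition at least 20% but some replicate falls below 20%; inactive means mean inhibition under 20% and not all replicates reach it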;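 further: initial rate of CoA release by acetyl transfer from AcCoA to the UDP-4-amino sugar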
Hits are given with their value; – = inactive; ? = inconclusive; · = no result given.

SMILES | PglD DTNB | F508del corr | Statin myotox sup | ARNT TACC3 PPI | PglD inh SP
CCN1/C(=C\C=C2\C(=O)N(C)C(=S)N2C)Sc2ccccc21 | · | – | · | · | ·
Cc1ccc(S(=O)(=O)NCC[C@H]2CC[C@H](NS(=O)(=O)c3ccccc3Cl)[C@@H](CO)O2)cc1 | – | – | – | – | ·
Cc1csc(NC(=O)c2cnccn2)n1 | – | · | – | – | ·
COCCNC(=O)CCCC(=O)NCCOC | 35 | · | – | – | –
COc1ccc(/C(C)=N/Nc2ccc(C(=O)O)cc2)cc1OC | 58 | · | · | – | –
COc1ccc(C2=Nn3c(nnc3-c3ccccc3C(F)(F)F)SC2)cc1OC1CCOC1 (configuration not stated) | – | – | – | · | ·
O=C(Nc1ccc(Cl)cc1)N[C@@H]1CC[C@@H](CCNC(=O)c2cc(Cl)cc(Cl)c2)O[C@H]1CO | · | – | · | · | ·
CCOC(=O)c1cnn(-c2ccccc2)c1-c1ccccc1 | – | · | – | – | ·
CC1=C(C)CS(=O)N(S(=O)(=O)c2ccc(Cl)cc2)C1 (configuration not stated) | 23 | · | – | – | –
O=C1CSC(c2cccnc2)N1Cc1cccnc1 (configuration not stated) | 23 | – | – | – | –
Cc1nn(Cc2ccccc2)c(Cl)c1/C=N/NC(=O)c1cccnc1 | 25 | – | · | – | –
O=C(c1cc(-c2ccccc2)on1)N1CCN(c2ccccc2)CC1 | – | – | – | – | ·
COc1cc(NC(=S)N2CCN(CCO)CC2)c(OC)cc1Cl | – | – | – | · | ·
C[C@H](O)C#Cc1ccc2c(c1)O[C@@H](CN(C)C(=O)c1ccccc1)[C@H](C)CN([C@@H](C)CO)S2(=O)=O | – | – | – | – | ·
CCC(=O)NC(c1cccs1)c1cc(Cl)c2cccnc2c1O (configuration not stated) | · | – | · | – | ·
COc1ccc(-c2cc(NC(C)=O)c3ncc(-c4ccc(OC)c(OC)c4)n3c2)c(OC)c1 | 32 | – | – | · | –
CCCNC(=O)N1C[C@@H](C)[C@@H](OC)CN(C)C(=O)c2cc(NC(C)=O)ccc2OC[C@H]1C | – | – | – | – | ·
O=C(C[C@@H]1CC[C@@H]2[C@H](COC[C@@H](O)CN2S(=O)(=O)c2ccccc2)O1)Nc1ccc(-c2ccccc2)cc1 | – | – | – | – | ·
CS(=O)(=O)N(CC(=O)NCCSc1ccccn1)c1cccc2ccccc12 | 20 | – | · | – | –
C[C@@H]1CN([C@@H](C)CO)C(=O)c2cc(NC(=O)NC3CCCCC3)ccc2O[C@@H]1CN(C)C(=O)Nc1ccc2c(c1)OCO2 | – | – | – | – | ·
N#Cc1ccc(-c2ccc(C3[C@@H]4CN(C(=O)C5CCCC5)C[C@H]3N4)cc2)cc1 (some centres not stated) | · | – | · | · | ·
COc1ccc(OC)c(C(=O)CN2CCN(S(=O)(=O)c3ccc(Br)cc3)CC2)c1 | 21 | · | – | – | –
COc1cc(C(O)c2nc(-c3ccc(C)c(C)c3)cs2)ccc1F (configuration not stated) | 25 | – | – | · | –
CC1CN(S(=O)(=O)c2ccc(C(=O)Nc3ccccc3F)cc2)CC(C)O1 (configuration not stated) | – | 9.1 | – | – | ·
CC1CCCN(S(=O)(=O)c2ccc(Cl)s2)C1 (configuration not stated) | 26 | – | – | – | –
SMILES | PglD DTNB | F508del corr | Statin myotox sup | ARNT TACC3 PPI | PglD inh SP
Cc1noc(C)c1S(=O)(=O)Nc1ccc2c(c1)C(=O)N([C@@H](C)CO)C[C@H](C)[C@H](CN(C)S(=O)(=O)c1c(C)noc1C)O2 | · | – | – | · | ·
CN(C)CCCNC(=O)[C@H]1[C@H](CO)[C@H]2Cn3c(ccc(-c4cccc(F)c4)c3=O)[C@@H]1N2 | · | – | · | · | ·
O=C1CC(c2ccc(F)cc2)CC2=C1C=Nc1ccccc1N2 (configuration not stated) | · | – | · | – | ·
CCOC(=O)c1c2n(c3ccc(O)cc13)CCCCC2 | 25 | · | – | – | –
c1ccc(CCNc2nc3ccccc3n3nnnc23)cc1 | 25 | · | – | – | –
C[C@@H]1CN([C@@H](C)CO)C(=O)Cc2cc(NS(=O)(=O)c3cccs3)ccc2O[C@H]1CN(C)S(C)(=O)=O | – | – | – | – | ·
CCCc1cc(C(=O)NC2CCCC2)no1 | 58 | – | – | – | –
COc1ccc(N(CC(=O)Nc2cccc(C(C)=O)c2)S(=O)(=O)c2ccc(NC(C)=O)cc2)cc1 | 77 | – | – | – | –
CCOC(=O)C1CCN(S(=O)(=O)c2ccc3c(c2)CC(=O)N3C)CC1 | 41 | – | – | – | –
S=C(NCc1ccncc1)NC1CCCCC1 | 27 | – | · | – | –
O=C(c1cc(-c2ccccc2)on1)N1CCCC1 | – | · | – | – | ·
CC1Cc2ccccc2N1C(=O)c1ccc(N2CCCC2)c([N+](=O)[O-])c1 (configuration not stated) | 22 | – | – | · | –
Cc1ccc(O)c(C2=NNC(c3ccc(Cl)cc3)C2)c1 (configuration not stated) | – | – | · | – | ·
CCC(NC(=O)NCc1cccnc1)(C(F)(F)F)C(F)(F)F | 20 | · | – | – | –
C[C@@H]1CN([C@@H](C)CO)C(=O)c2cc(NC(=O)Nc3ccc4c(c3)OCO4)ccc2O[C@@H](C)CCCCO[C@H]1CN(C)C(=O)Nc1cccc2ccccc12 | – | – | – | – | ·
C[C@@H]1CN([C@H](C)CO)C(=O)c2cc(C#Cc3ccncc3)cnc2O[C@H]1CN(C)C(=O)c1ccccc1F | – | – | – | – | ·
C/C=C/c1ccc([C@@H]2[C@@H](CNC(=O)C3CCC3)N(C(=O)NCCC)[C@H]2CO)cc1 | – | – | – | – | ·
CCN(CC)C(=O)CSc1nnc(-c2cnccn2)n1-c1ccccc1 | – | · | – | – | ·
CC1(C)CC(C(=O)Nc2nccs2)CCO1 (configuration not stated) | – | · | 121 | – | ·
COc1ccc(C(C(=O)NCC2CCCO2)N(C(=O)CNC(=O)c2ccco2)c2ccc(C)c(C)c2)cc1OC (configuration not stated) | 22 | – | – | – | –
COC(=O)c1c(C(=O)OC)c(C)n(Cc2cccnc2)c1C | 31 | · | – | – | –
O=C(CNS(=O)(=O)c1ccc2ccccc2c1)OCc1nnc(-c2ccccc2)o1 | 34 | · | · | – | –
O=C(COc1ccccc1)N/N=C/c1sc(=O)n(Cc2cccc(C(=O)O)c2)c1Cl | · | – | · | – | ·
CC1Oc2ccccc2N(CC(=O)N2CCCCC2)C1=O (configuration not stated) | 25 | – | – | – | ?
C[C@@H]1CN([C@@H](C)CO)C(=O)c2cc(N(C)C)ccc2O[C@H]1CN(C)C(=O)NC1CCCCC1 | – | – | – | – | ·
CCc1nc2ccc(C(=O)NCCCn3ccnc3)cn2c1N(C)Cc1cccs1 | 20 | – | – | · | –
Cc1ccc2oc(=O)c(/C=C(\O)CC(C)C)nc2c1 | 21 | · | · | – | –
O=c1cnnc(N/N=C/c2ccccn2)[nH]1 | – | – | – | 78 | ·
CCOc1cc(C(=S)N2CCOCC2)ccc1OC(=O)c1ccc(C)cc1 | 45 | – | – | – | –
